Survival data for 86 compounds are collected here from PubChem BioAssay AID463173 (ICCB-Longwood Screening Facility, Harvard Medical School, 2010).

The whole screen tested about 52,000 compounds, of which about 1,700 (3.3%) were called active. Only a selection was taken, and actives are over-represented in it overall. Unmarked numbers belong to inactive results. No stated cut-off is given here; in the data, active means survival mostly below about 52% (no sharp cut-off); inactive means mostly above about 56%.

The experiment relates to Wild type. The experiment in a line: growth inhibition of S. aureus wild type versus tarO mutant, primary screen, teichoic acid synthesis inhibitors, RN4220, OD600 (AID 463173). Particulars: S. aureus RN4220 wild type/DeltatarO growth, OD600, 18 h, hits give low values, screened at 18.75 µg/mL (by protocol).
`CCCOc1ccc(C(=O)Nc2ccc3nn(-c4ccc(OC)c(Cl)c4)nc3c2)cc1`: the survival was 145%.

In the case of `COc1cccc(C(=O)NC2CCCC2)c1`, the survival is 103%.

`CCCNC(=O)c1c(NC(=O)c2ccccc2)sc2c1CCC(C(C)(C)C)C2` (stereo unspecified): the survival was 2% (active).

As to `Cc1oc2c(c(C)cc3oc(=O)c(CC(=O)NCCc4ccccc4)c(C)c32)c1C`, the survival is 112%.

For the compound `Cc1ccc(CNC(=O)CSc2nc3ccsc3c(=O)n2-c2ccc(Br)cc2)cc1`, the survival is 14% (active).

For the compound `CCc1ccccc1NC(=O)CN1CCC(NC(=O)NC2CCCCC2)CC1`, the survival was 102%.

Regarding `CCC(C(=O)NCCc1ccc(OC)c(OC)c1)n1nc(C)c2sc3ccccc3c2c1=O` (stereo unspecified), the survival was 79%.

As to `Cc1ccc(NC(=O)NC(C)c2c(-n3cccc3)sc(C)c2C)cc1F` (stereo unspecified), the survival was 74%.

With `Cc1ccc(NC(=O)C(=O)NCC(c2ccc3c(c2)OCO3)N2CCOCC2)cc1C` (stereo unspecified), the survival is 45%.

Take `O=C(NCc1ccccc1)NC1COc2ccccc2C1` (stereo unspecified): the survival was 82%.

As to `CCC(C)Cn1c(COc2ccc(OC)cc2)nc2ccccc21` (stereo unspecified), the survival was -1% (active).

Turning to `Cc1ccccc1CNC(=O)c1ccc(CSc2nc3cccnc3n2Cc2ccccc2)cc1`, the survival is 47%.

As to `Cc1ccccc1NC(=O)c1c(NC(=O)c2ccccc2)sc2c1CCC2`, the survival is 137%.

As to `COc1ccc(OC)c(CC2C(=O)Nc3ccc(Br)cc32)c1` (stereo unspecified), the survival is 84%.

For the compound `Cc1cccc(Cc2c(C)nc3nc(SCc4ccccc4F)nn3c2C)c1`, the survival was 91%.

`CC(=O)c1cccc(NC(=O)CN2C(=O)CCc3cc(S(=O)(=O)N4CCCCC4)ccc32)c1`: the survival was 82%.

On to `CC(C)(C)C(=O)NCCc1nc2ccccc2n1CCCCOc1ccccc1`, for which the survival is 79%.

As for `Cc1ccc2c(c1)NC(=O)C(CC(=O)Nc1cc(Cl)ccc1C)O2` (stereo unspecified), the survival is 77%.

On to `CCCC(=O)N(c1ccc2oc3c(c2c1)CCCC3)S(=O)(=O)c1cc(C)ccc1C`, for which the survival was 61%.

`Cc1ccc(-c2nc3cc(C(C)C)ccc3o2)cc1NC(=O)c1cc2ccccc2o1`: the survival is 11% (active).

For `COc1ccc(NC(=O)Cn2c(=O)n(-c3ccccc3)c(=O)c3ccc(C(=O)NCc4ccc5c(c4)OCO5)cc32)cc1`, the survival is 154%.

As for `COCCn1c(SCC(=O)c2c[nH]c3ccccc23)nc2cc(C(=O)NC(C)C)ccc2c1=O`, the survival is 14% (active).

As for `CC1CCN(c2oc(-c3cccs3)nc2S(=O)(=O)c2ccccc2)CC1`, the survival was 24%.

`COc1ccccc1Nc1nc(-c2ccccc2F)nc2ccccc12`: the survival is 73%.

As for `CCS(=O)(=O)N1CCN(Cc2ccccc2)CC1`, the survival is 119%.

As to `CC(C)(C)OC(=O)N1CCC(c2c(C(=O)N3CCN(c4ncccn4)CC3)cnn2-c2cccc(F)c2)CC1`, the survival was 134%.

With `Cn1cc(S(=O)(=O)c2cccc(Cl)c2)c(=O)c2cc(F)c(N3CCN(c4ccc(F)cc4)CC3)cc21`, the survival was 81%.

For the compound `COc1ccc(NC(=O)c2cc3c(-c4ccccc4F)nn(C)c3s2)c(OC)c1`, the survival is 38%.

Regarding `Cc1ccc(NC(=O)Nc2nnc(N3CCCCC3)s2)c(C)c1`, the survival is 97%.

Turning to `COc1cccc(-n2c(SCC(=O)Nc3cc(C)ccc3C)nc3c(oc4ccccc43)c2=O)c1`, the survival is 96%.

As to `O=C(O)CCC(=O)N1CCc2cc(S(=O)(=O)NCc3ccc(F)cc3)ccc21`, the survival is 85%.

As for `COc1ccc(NC(=O)c2nnn(CC(=O)Nc3cc(C)cc(C)c3)c2N)c(OC)c1`, the survival is 139%.

`COc1ccc(CNc2nc(-c3ccc(OC)c(OC)c3)cc(C(F)(F)F)n2)cc1`: the survival is 27%.

On to `CCn1cnc2cc(NCc3ccc(N(C)C)cc3)ccc21`, for which the survival is 94%.

In the case of `COc1ccc(N=Nc2c(N)n[nH]c2N)cc1`, the survival was 2% (active).

Turning to `CCOc1ccc(-n2c(C)nc3cc(C(=O)NC4CCCC4)ccc32)cc1`, the survival is 67%.

Consider `O=C(C1CCN(c2ncnc3c2nc2n3CCCCC2)CC1)N1CCN(c2ccccc2F)CC1`, for which the survival is 82%.

Consider `O=C(Nc1ccc(NC(=O)c2cc3ccccc3o2)cc1)c1ccccc1`, for which the survival was 80%.

Take `COc1ccc(-c2cc(C(=O)Oc3ccc(Cl)cc3)c3ccccc3n2)cc1`: the survival was 60%.

As for `COc1ccc(CNC(=O)C(C)Sc2nc(-c3ccccc3)cc(C(F)(F)F)n2)cc1` (stereo unspecified), the survival was 149%.

Consider `Fc1ccc(NCc2nc3ccccc3n2CCOc2ccccc2Cl)cc1`, for which the survival was 95%.

As for `COc1cccc(C(=O)Nc2ccc(C(=O)OCc3cc(=O)n4nc(C5CC5)sc4n3)cc2)c1`, the survival was 63%.

`CC(C)Oc1ccc(CNC(=O)c2cccc(NC(=O)N3CCSc4ncccc43)c2)cc1`: the survival is 79%.

For `Cc1ccc(F)cc1NC(=O)CCc1c(C)nn(-c2ccc(N3CCOCC3)nn2)c1C`, the survival is 113%.

`c1ccc(OCCn2c(COc3ccccc3)nc3ccccc32)cc1`: the survival is -15% (active).

Consider `CN1CCN(c2ncc3c(n2)CCN(Cc2cc(Br)cs2)C3)CC1`, for which the survival is 129%.

In the case of `Cc1ccc(Cl)cc1N1CCN(C(=O)CCCn2c(=O)[nH]c3ccc(Br)cc3c2=O)CC1`, the survival was 21%.

As for `CCOC(=O)c1c(C)oc2ncnc(N3CCN(c4ccccc4)CC3)c12`, the survival is 68%.

For the compound `CCOc1ccc(-n2c(SCC(=O)N3CCCCC3)nc3c([nH]c4ccccc43)c2=O)cc1`, the survival was 94%.

`CCCc1nn2c(=O)cc(COC(=O)c3ccc(NC(=O)COc4ccccc4)cc3)nc2s1`: the survival was 83%.

Turning to `CCOc1ccc(NC(=O)CSc2ncc3c(n2)-c2ccccc2N(Cc2ccccc2C)S3(=O)=O)cc1`, the survival was 63%.

On to `O=C1NC(NS(=O)(=O)c2ccccc2)(C(F)(F)F)C(=O)N1c1ccc(F)cc1` (stereo unspecified), for which the survival is 76%.

Turning to `CC1CCCCN1CCCNC(=O)c1[nH]c2ccccc2c1Sc1ccc(Cl)cc1` (stereo unspecified), the survival is -1% (active).

As for `O=S(=O)(Nc1ccc2oc3c(c2c1)CCCC3)c1cc(Cl)ccc1Cl`, the survival is 46%.

As to `CC1CCN(C(=O)Cn2cc(SCC(=O)Nc3ccccc3C(F)(F)F)c3ccccc32)CC1`, the survival is 105%.

Consider `CCCCN(CC)C(=O)CSc1c2c(nc3ccc(Cl)cc13)CCCC2`, for which the survival is -2% (active).

Regarding `CCOC(=O)c1c(C)sc(-c2c(-c3ccc(OC)c(F)c3)[nH]c3[nH]c(=O)[nH]c(=O)c23)c1O`, the survival was 111%.

As for `COc1ccc(Nc2ncnc3scc(-c4ccc(F)cc4)c23)cc1`, the survival was 79%.

For the compound `CC(=O)N1CCN(C(=O)C(=O)Nc2c3c(nn2-c2ccc(Cl)cc2)CSC3)CC1`, the survival is -3% (active).

For `Cc1cc(C)cc(NC(=O)C(C)N2Cc3ccccc3C2=O)c1` (stereo unspecified), the survival is 63%.

Take `CCCCS(=O)(=O)c1oc(-c2ccc(F)cc2)nc1S(=O)(=O)c1ccc(C)cc1`: the survival is 33%.

For the compound `Cc1ccc2oc(-c3ccc(C)c(NC(=O)C(C)(C)Oc4ccc(Cl)cc4)c3)nc2c1`, the survival was 43%.

On to `CC1Cc2ccccc2N1S(=O)(=O)c1nnc(NC(=O)c2cccc(F)c2)s1` (stereo unspecified), for which the survival is 10% (active).

With `CCc1ccc(NCc2cc3cc4c(cc3n(CC(=O)Nc3ccc(C)cc3)c2=O)OCO4)cc1`, the survival was 113%.

Take `Cc1ccccc1-c1noc(CSc2nc(-c3ccc(F)cc3)cc(=O)[nH]2)n1`: the survival is 10% (active).

Turning to `CCOc1cc(C(=O)N2CCC(c3ccncc3)CC2)cc(OCC)c1OCC`, the survival is -1% (active).

As to `CCOc1ccc(C(=O)c2c(N)c(-c3nc(-c4ccc(OCC)cc4)cs3)c3ccccn23)cc1`, the survival is 103%.

On to `COc1ccc(S(=O)(=O)c2cnc3ccc(Cl)cc3c2N2CCCCC2C)cc1` (stereo unspecified), for which the survival was 23%.

As to `CCN(C(=O)CSc1nc2ccccc2n1CC(=O)Nc1ccccc1C)c1ccccc1`, the survival is -6% (active).

With `COc1ccc(N2CC3=C(C2=O)C(c2ccc(Br)cc2)NC(=O)N3C)cc1` (stereo unspecified), the survival was 156%.

On to `CCOC(=O)c1ccccc1Nc1cc(C)nc2nc(-c3ccco3)nn12`, for which the survival was 133%.

Take `COc1cccc(-c2cc(C(=O)N3CCN(c4ccccc4OC)CC3)no2)c1`: the survival was -9% (active).

On to `COc1ccc(CN(CCN)C2CC(C)N(C)CC2C)cc1` (stereo unspecified), for which the survival is 105%.

With `COc1cc(NC(=O)CSc2nc3ccccc3nc2Cc2ccccc2OC)cc(OC)c1`, the survival was 66%.

Take `CCCN(C(=O)c1cc2c(s1)-c1c(C)cccc1OC2)c1ccc(OCC)cc1`: the survival is 95%.

With `CCCn1c2ccccc2c2cnn(CC(=O)N3CCC(C(=O)OCC)CC3)c(=O)c21`, the survival was 87%.

Regarding `CCc1ccc(-c2cc(C)no2)cc1S(=O)(=O)NCc1ccco1`, the survival is 76%.

For `CCn1nnc2cc(C(=O)Nc3ccc(C)c(Cl)c3)ccc21`, the survival was 53%.

`O=S(=O)(NCCSc1nnnn1-c1ccccc1)c1ccc(F)cc1`: the survival was 76%.

As for `CCSc1nc2sc3c(c2c(=O)n1-c1ccc(C)cc1)CCCC3`, the survival is 0% (active).

As to `CCOC(=O)c1c(C)[nH]c(C)c1S(=O)(=O)N1CCC(C(=O)NCc2ccc(F)cc2)CC1`, the survival is 1% (active).

On to `CCc1cccc(C)c1NC(=O)CN1CCCN(Cc2ccccc2Cl)S1(=O)=O`, for which the survival was 14% (active).

`Cc1ccc(CNC(=O)c2cc3c(s2)-c2ccccc2SC3)cc1`: the survival was 120%.

Regarding `COc1ccc(CCNCc2ccc3c(c2)n(C)c(=O)n3C)cc1OC`, the survival was 111%.

On to `COc1ccc(CNC(=O)Cn2ncc3c(=O)oc4ccc(C)cc4c32)c(OC)c1`, for which the survival is 113%.

As for `Cc1ccc(NC(=O)Cn2c(=O)ccc3cc(S(=O)(=O)N4CCCC4)ccc32)cc1C`, the survival was 88%.
